The values that follow come from PubChem BioAssay (NCI).

This is part of a sample that, as a whole, favours compounds with a hit. Of some 83,000 tested, about 20% had one in any assay.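 Compound tested at a single concentration for 48 hours in 96-well plates; a percent growth value below 10 was scored as active.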 A number with no mark means an inactive call. The source made the active and inactive calls.

This assay deals with MDA-MB-468 breast. As to the kind of experiment: NCI-60 one-dose screen, 48 h (100 = growth as untreated, 0 = no growth, -100 = all killed). Conditions: 10 µM unless noted.
As to `COc1ccc(-c2nnc(COc3ccc(NC(=O)Nc4ccccc4)cc3F)o2)cc1`, the growth is 86.9%. As to `COc1ccc2c(c1)c(=O)oc1c(C)c(OCC(C)=O)ccc12`, the growth was 88.5%. The same measure for `COc1cccc(/C=C2\Oc3cc(OCCN4CCCC4)ccc3C2=O)c1`: 82.8%.

In the case of `Cc1ccc(S(=O)(=O)c2ccccc2)cc1`, the growth was -10.8% (active). The same measure for `CC1=C(C#N)C(=O)NC(C)C1` (stereo unspecified): 108%; for `CC(=O)OCC1CCCO1` (stereo unspecified): 105%.

Take `CC/C=C\C/C=C/C=C1/C(=O)C=C[C@@H]1C/C=C\CCCC(=O)OC`: the growth was 19.8%.

For `ClC(Cl)c1nc(-c2ccccc2)n2nc(-c3ccccc3)cc2n1`, the growth was -52.3% (active).

Regarding `O=C(O)c1cccc2c1-c1ccccc1C2=O`, the growth was 116%. The result for `O=C(N/N=C/c1ccncc1)c1ccccc1Nc1cccc(C(F)(F)F)c1` reads 48.7%; that for `COc1cccc(C2CC(=O)Nc3cc4c(cc32)OCO4)c1OC` (stereo unspecified), 73.2%.
